# Laboratory results: PubChem BioAssay AID1159580 (chemical genetic matrix, 2015)
# About 2,000 (36%) of roughly 5,500 compounds were called active. Inconclusive results (about 18%) are left out. This is one part of the list. A number with no mark means an inactive call. Cut-off read from the data, not from the text of the source: active = normalized growth mostly below about 0.91 (no sharp cut-off); inconclusive = no clear call, values can overlap the other calls; inactive = mostly above about 0.92.
# Test: chemical genetic growth profiling, strain panel (AID 1159580);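 note: tested at 20 µM; growth read once vehicle control cultures reached saturation at 30 °C; 1 = growth at the plate median or of vehicle wells; lower values mean less growth of the strain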
# Conditions: S. cerevisiae deletion strains, growth OD
# [1] = locus YDL101C, strain DUN1, hits give low values
# [2] = locus YHR030C, strain SLT2, hits give low values
# [3] = locus YAR019C, strain CDC15, hits give low values
# [4] = locus YBL105C, strain PKC1, hits give low values
# [5] = locus YBR135W, strain CKS1, hits give low values
# [6] = locus YBR136W, strain MEC1, hits give low values
# [7] = locus YBR160W, strain CDC28, hits give low values
# [8] = locus YDL017W, strain CDC7, hits give low values
# [9] = locus YDL028C, strain MPS1, hits give low values
# [10] = locus YDL108W, strain KIN28, hits give low values
# [11] = locus YDL132W, strain cdc53, hits give low values
# [12] = locus YDL214C, strain PRR2, hits give low values
# [13] = locus YDR052C, strain DBF4, hits give low values
# [14] = locus YDR054C, strain cdc34, hits give low values
# [15] = locus YDR226W, strain ADK1, hits give low values
# [16] = locus YDR477W, strain SNF1, hits give low values
# [17] = locus YER123W, strain YCK3, hits give low values
# [18] = locus YER133W, strain GLC7, hits give low values
# [19] = locus YFL009W, strain cdc4, hits give low values
# [20] = locus YFL029C, strain CAK1, hits give low values
# [21] = locus YFR003C, strain YPI1, hits give low values
# [22] = locus YFR019W, strain FAB1, hits give low values
# [23] = locus YFR028C, strain CDC14, hits give low values
# [24] = locus YGR040W, strain KSS1, hits give low values
# [25] = locus YGR052W, strain FMP48, hits give low values
# [26] = locus YGR092W, strain DBF2, hits give low values
# [27] = locus YHR079C, strain IRE1, hits give low values
# [28] = locus YHR082C, strain KSP1, hits give low values
# [29] = locus YHR205W, strain SCH9, hits give low values
# [30] = locus YIL147C, strain SLN1, hits give low values
# [31] = locus YJL095W, strain BCK1, hits give low values
# [32] = locus YJL128C, strain PBS2, hits give low values
# [33] = locus YJL157C, strain FAR1, hits give low values
# [34] = locus YJR016C, strain ILV3, hits give low values
# [35] = locus YJR066W, strain TOR1 (second series), hits give low values
# [36] = locus YJR066W, strain TOR1, hits give low values
# [37] = locus YKL048C, strain ELM1, hits give low values
# [38] = locus YKL067W, strain YNK1, hits give low values
# [39] = locus YKL101W, strain HSL1, hits give low values
# [40] = locus YKL193C, strain SDS22, hits give low values
# [41] = locus YKL203C, strain TOR2, hits give low values
# [42] = locus YLR113W, strain HOG1, hits give low values
# [43] = locus YLR133W, strain CKI1, hits give low values
# [44] = locus YLR403W, strain SFP1, hits give low values
# [45] = locus YML070W, strain DAK1, hits give low values
# [46] = locus YMR001C, strain CDC5, hits give low values
# [47] = locus YMR205C, strain PFK2 (second series), hits give low values
# [48] = locus YMR277W, strain FCP1, hits give low values
# [49] = locus YNL006W, strain LST8, hits give low values
# [50] = locus YNL020C, strain ARK1, hits give low values
# [51] = locus YNL161W, strain CBK1, hits give low values
# [52] = locus YNL183C, strain NPR1, hits give low values
# [53] = locus YNL207W, strain RIO2, hits give low values
# [54] = locus YNL222W, strain SSU72, hits give low values
# [55] = locus YNL307C, strain MCK1 (second series), hits give low values
# [56] = locus YOL078W, strain AVO1, hits give low values
# [57] = locus YOL136C, strain PFK27, hits give low values
# [58] = locus YOR061W, strain CKA2, hits give low values
# [59] = locus YOR119C, strain RIO1, hits give low values
# [60] = locus YOR231W, strain MKK1, hits give low values
# [61] = locus YOR329C, strain SCD5, hits give low values
# [62] = locus YPL031C, strain PHO85, hits give low values
# [63] = locus YPL153C, strain RAD53, hits give low values
# [64] = locus YPL204W, strain HRR25, hits give low values
# [65] = locus YPL209C, strain IPL1, hits give low values
# [66] = locus YPL256C, strain CLN2, hits give low values
# [67] = locus YPR025C, strain CCL1, hits give low values
# [68] = locus YPR106W, strain ISR1, hits give low values
# [69] = locus YPR111W, strain DBF20, hits give low values
# [70] = strain NNK1, hits give low values
# [71] = strain TSCII, hits give low values
compound,measurement,setting,value
COc1cccc(C2C3=C(CC(C)(C)CC3=O)OC3=C2C(=O)CC(C)(C)C3)c1O,normalized growth,"locus YAL013W, strain DEP1, hits give low values",1
same,normalized growth,"locus YBR229C, strain ROT2, hits give low values",0.987
same,normalized growth,"locus YCL061C, strain MRC1, hits give low values",1.02
same,normalized growth,[1],1.01
same,normalized growth,"locus YDL134C, strain PPH21, hits give low values",0.978
same,normalized growth,"locus YDR150W, strain NUM1, hits give low values",1.04
same,normalized growth,"locus YEL061C, strain CIN8, hits give low values",0.965
same,normalized growth,"locus YGR078C, strain PAC10, hits give low values",1
same,normalized growth,[2],1.08
same,normalized growth,"locus YHR087W, strain rtc3, hits give low values",0.958
same,normalized growth,"locus YJR043C, strain POL32, hits give low values",1.03
same,normalized growth,"locus YJR075W, strain HOC1, hits give low values",1
same,normalized growth,"locus YKL190W, strain CNB1, hits give low values",0.988
same,normalized growth,"locus YLR039C, strain RIC1, hits give low values",1.08
same,normalized growth,"locus YLR058C, strain SHM2 (second series), hits give low values",0.991
same,normalized growth,"locus YLR085C, strain ARP6, hits give low values",0.977
same,normalized growth,"locus YLR262C, strain YPT6, hits give low values",1.04
same,normalized growth,"locus YML094W, strain GIM5, hits give low values",1.01
same,normalized growth,"locus YMR219W, strain ESC1, hits give low values",1
same,normalized growth,"locus YMR263W, strain SAP30, hits give low values",0.999
same,normalized growth,"locus YMR307W, strain GAS1, hits give low values",0.876
same,normalized growth,"locus YNL128W, strain TEP1, hits give low values",0.983
same,normalized growth,"locus YNL153C, strain GIM3, hits give low values",1
same,normalized growth,"locus YNL298W, strain CLA4 (second series), hits give low values",0.927
same,normalized growth,"locus YNL322C, strain KRE1, hits give low values",0.993
same,normalized growth,"locus YNR030W, strain Alg12, hits give low values",0.977
same,normalized growth,"locus YOL006C, strain TOP1, hits give low values",0.947
same,normalized growth,"locus YPL055C, strain LGE1, hits give low values",1
same,normalized growth,"locus YPL241C, strain CIN2, hits give low values",1.01
same,normalized growth,"locus YPR135W, strain CTF4, hits give low values",0.976
COC(=O)C1=C(C)NC(C)=C(C(=O)OC)C1c1ccc(Cl)cc1Cl,normalized growth,[3],0.973
same,normalized growth,[4],0.976
same,normalized growth,[5],0.971
same,normalized growth,[6],0.976
same,normalized growth,[7],0.981
same,normalized growth,[8],0.979
same,normalized growth,[9],0.977
same,normalized growth,[1],0.973
same,normalized growth,[10],0.967
same,normalized growth,[11],0.967
same,normalized growth,[12],0.917
same,normalized growth,[13],0.986
same,normalized growth,[14],0.967
same,normalized growth,[15],0.972
same,normalized growth,[16],0.909
same,normalized growth,[17],0.887
same,normalized growth,[18],0.889
same,normalized growth,[19],0.968
same,normalized growth,[20],0.969
same,normalized growth,[21],0.98
same,normalized growth,[22],0.949
same,normalized growth,[23],0.974
same,normalized growth,[24],0.914
same,normalized growth,[25],0.989
same,normalized growth,[26],0.88
same,normalized growth,[2],0.99
same,normalized growth,[27],0.963
same,normalized growth,[28],0.97
same,normalized growth,[29],0.943
same,normalized growth,[30],0.961
same,normalized growth,[31],0.961
same,normalized growth,[32],0.98
same,normalized growth,[33],0.928
same,normalized growth,[34],0.972
same,normalized growth,[35],0.908
same,normalized growth,[36],0.999
same,normalized growth,[37],0.949
same,normalized growth,[38],0.947
same,normalized growth,[39],0.936
same,normalized growth,[40],0.978
same,normalized growth,[41],0.975
same,normalized growth,[42],0.912
same,normalized growth,[43],0.956
same,normalized growth,[44],0.88
same,normalized growth,[45],0.911
same,normalized growth,[46],0.972
same,normalized growth,[47],0.956
same,normalized growth,[48],0.978
same,normalized growth,[49],0.973
same,normalized growth,[50],0.94
same,normalized growth,[51],0.987
same,normalized growth,[52],0.985
same,normalized growth,[53],0.973
same,normalized growth,[54],0.973
same,normalized growth,[55],0.947
same,normalized growth,[56],0.991
same,normalized growth,[57],0.918
same,normalized growth,[58],0.93
same,normalized growth,[59],0.945
same,normalized growth,[60],0.933
same,normalized growth,[61],0.984
same,normalized growth,[62],0.884
same,normalized growth,[63],0.866
same,normalized growth,[64],0.898
same,normalized growth,[65],0.985
same,normalized growth,[66],0.971
same,normalized growth,[67],0.979
same,normalized growth,[68],0.975
same,normalized growth,[69],0.975
same,normalized growth,[70],0.977
same,normalized growth,[71],0.968
CCOC(=O)C1=C(N)OC2=C(C(=O)CC(C)(C)C2)C1c1ccc(Cl)cc1Cl (configuration not stated),normalized growth,[3],0.984
same,normalized growth,[4],0.982
same,normalized growth,[5],0.978
same,normalized growth,[6],0.981
same,normalized growth,[7],0.964
same,normalized growth,[8],0.978
same,normalized growth,[9],0.98
same,normalized growth,[1],0.966
same,normalized growth,[10],0.978
same,normalized growth,[11],0.975
same,normalized growth,[12],0.968
same,normalized growth,[13],0.979
same,normalized growth,[14],0.965
same,normalized growth,[15],0.978
same,normalized growth,[16],0.95
same,normalized growth,[17],0.927
same,normalized growth,[18],0.959
same,normalized growth,[19],0.974
same,normalized growth,[20],0.981
same,normalized growth,[21],0.982
same,normalized growth,[22],0.956
same,normalized growth,[23],0.976
same,normalized growth,[24],0.954
same,normalized growth,[25],1.08
same,normalized growth,[26],0.973
same,normalized growth,[2],0.804 (active)
same,normalized growth,[27],0.943
same,normalized growth,[28],1.01
same,normalized growth,[29],0.953
same,normalized growth,[30],0.984
same,normalized growth,[31],0.904
same,normalized growth,[32],0.975
same,normalized growth,[33],0.976
same,normalized growth,[34],0.99
same,normalized growth,[35],0.95
same,normalized growth,[36],0.947
same,normalized growth,[37],0.948
same,normalized growth,[38],0.959
same,normalized growth,[39],0.963
same,normalized growth,[40],0.973
same,normalized growth,[41],1
same,normalized growth,[42],0.934
same,normalized growth,[43],0.961
same,normalized growth,[44],0.964
same,normalized growth,[45],0.944
same,normalized growth,[46],0.984
same,normalized growth,[47],0.976
same,normalized growth,[48],0.98
same,normalized growth,[49],0.987
same,normalized growth,[50],0.95
same,normalized growth,[51],0.983
same,normalized growth,[52],0.934
same,normalized growth,[53],0.989
same,normalized growth,[54],0.977
same,normalized growth,[55],0.947
same,normalized growth,[56],0.979
same,normalized growth,[57],0.952
same,normalized growth,[58],0.958
same,normalized growth,[59],1.06
same,normalized growth,[60],0.953
same,normalized growth,[61],0.976
same,normalized growth,[62],0.948
same,normalized growth,[63],0.952
same,normalized growth,[64],0.933
same,normalized growth,[65],0.966
same,normalized growth,[66],0.876
same,normalized growth,[67],0.979
same,normalized growth,[68],0.979
same,normalized growth,[69],0.964
same,normalized growth,[70],0.973
same,normalized growth,[71],0.982
